Consider eight compounds from PubChem BioAssay (Tox21).

A number with no mark means an inactive call. Inconclusive results are not listed. Activity calls are given as the source filed them. Unless noted, calls follow the shape of the dose curve; as a rule, active = well fitted curve in the direction sought with a large enough effect in the repeat runs; inconclusive = weak or mixed curves; inactive = no such curve, though single readings can be large; an effect the other way counts as inactive or inconclusive.

For experiment [1], the target named is Progesterone receptor (Homo sapiens) (UniProt P06401). Briefly: qHTS assay to identify small molecule antagonists of the progesterone receptor (PR) signaling pathway (AID 1346795; active = well fitted inhibition curve with a large enough effect in the signal ratio in the repeat runs, not every such curve was filed as active; the % refers to the signal ratio). The method in brief: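 Antagonist mode with agonist R5020 at 1 nM final and 16 hr incubation at 37C. Reporter was beta-lactamase driven by UAS in HEK293T (PR-UAS-bla), 2% charcoal-stripped serum; signal from LiveBLAzer FRET substrate, 2 hr at room temperature.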
Sequence of Progesterone receptor (Homo sapiens) (P06401 whole entry, looked up): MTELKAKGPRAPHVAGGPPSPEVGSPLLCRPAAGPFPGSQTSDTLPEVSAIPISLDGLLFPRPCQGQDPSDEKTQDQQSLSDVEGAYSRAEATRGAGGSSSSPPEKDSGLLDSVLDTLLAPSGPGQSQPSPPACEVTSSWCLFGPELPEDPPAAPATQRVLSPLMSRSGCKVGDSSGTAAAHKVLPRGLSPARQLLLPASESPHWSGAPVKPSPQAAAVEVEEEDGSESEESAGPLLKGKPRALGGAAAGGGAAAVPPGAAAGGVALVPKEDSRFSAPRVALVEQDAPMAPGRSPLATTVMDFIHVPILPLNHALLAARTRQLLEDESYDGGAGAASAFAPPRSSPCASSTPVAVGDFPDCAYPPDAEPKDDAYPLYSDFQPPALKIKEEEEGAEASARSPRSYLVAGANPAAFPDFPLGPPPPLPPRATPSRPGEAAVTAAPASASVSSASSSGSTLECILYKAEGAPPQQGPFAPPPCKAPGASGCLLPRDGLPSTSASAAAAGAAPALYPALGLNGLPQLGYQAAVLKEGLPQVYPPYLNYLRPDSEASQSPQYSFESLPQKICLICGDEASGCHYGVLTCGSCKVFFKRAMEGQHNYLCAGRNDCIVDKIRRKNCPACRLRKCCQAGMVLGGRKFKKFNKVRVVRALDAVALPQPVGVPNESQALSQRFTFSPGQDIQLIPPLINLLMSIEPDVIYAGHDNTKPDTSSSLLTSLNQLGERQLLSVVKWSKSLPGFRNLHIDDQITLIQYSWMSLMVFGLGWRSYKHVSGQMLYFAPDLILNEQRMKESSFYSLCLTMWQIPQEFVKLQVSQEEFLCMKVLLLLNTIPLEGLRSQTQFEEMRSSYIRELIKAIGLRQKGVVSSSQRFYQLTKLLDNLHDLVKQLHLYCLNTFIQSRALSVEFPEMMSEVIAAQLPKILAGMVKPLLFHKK

Experiment [2] in a line: qHTS assay to identify small molecule antagonists of the progesterone receptor (PR) signaling pathway - cell viability counter screen (AID 1346798). Also: series mostly up to about 92 µM; nearly all actives have a fitted effect of over 50% in size. In outline:
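Cytotoxicity read as CellTiter-Glo luminescence (30 min, room temperature) in the same wells as the beta-lactamase readout. HEK293T PR-UAS-bla cells in charcoal-stripped 2% FBS received compound and R5020, then 16 h at 37C, 5% CO2.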
(In general: In qHTS, concentration-response curves come from the screen itself.)

Experiment [3] in a line: qHTS assay to identify small molecule agonists of the progesterone receptor (PR) signaling pathway - cell viability counter screen (AID 1346799; calls by dose curve; also: nearly all actives have a fitted effect of over 45% in size). The method in brief:
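Cytotoxicity measured by CellTiter-Glo luminescence (30 min, RT) in the same wells as the PR beta-lactamase agonist read. Those HEK293T cells had 16 h compound treatment at 37 C in 2% charcoal-stripped FBS medium.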

A short description of experiment [4]: qHTS assay to identify small molecule antagonists of the TGF-beta/Smad signaling pathway - cell viability counter screen (AID 1346824). Also: nearly all actives have a fitted effect of over 50% in size. The method in brief:
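Cytotoxicity counter-screen run in the same wells as the beta-lactamase Smad reporter read: CellTiter-Glo luminescence after 30 min at room temperature. HEK 293T SBE-bla cells had 5 hr compound exposure at 37 C with TGF-beta1 (0.25 ng/mL stock).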

Experiment [5] in a line: qHTS assay to identify small molecule agonists of the TGF-beta/Smad signaling pathway - cell viability counter screen (AID 1346829). Also: top concentration of the series differs between compounds; nearly all actives have a fitted effect of over 45% in size. In outline: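 CellTiter-Glo luminescence readout; SBE-bla HEK 293T cells, overnight plating, compound 5 hr at 37 C/5% CO2, then bla substrate 2 hr RT, then CellTiter-Glo 30 min RT.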
Experiment [6] can be described thus: qHTS assay to identify small molecule agonists of the TGF-beta/Smad signaling pathway (AID 1346859; active = well fitted activation curve with a large enough effect in the signal ratio in the repeat runs, not every such curve was filed as active; the % refers to the signal ratio; also: series mostly up to about 77 µM). In outline: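 Fluorescence (ex 405 nm; em 460 and 530 nm) was read 2 h after LiveBLAzer FRET substrate at RT. The preceding compound treatment of overnight-plated SBE-bla HEK293T cells lasted 5 h at 37 C.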
Experiment [7] addresses Thyrotropin-releasing hormone receptor (Homo sapiens) (UniProt P34981). As to the kind of experiment: qHTS assay to identify small molecule antagonists of the thyrotropin-releasing hormone receptor (TRHR) signaling pathway (AID 1346877; active = well fitted inhibition curve with a large enough effect in the repeat runs, not every such curve was filed as active; also: series mostly up to about 51 µM). In outline: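 Kinetic fluorescence (3 min, 1 s resolution) following stimulation with TRH at 1 nM final; HEK293 cells bearing human TRHR; 5 min compound preincubation at RT; concentration-response over 15 points, triplicates.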

Experiment [8] has the same target. As to the kind of experiment: qHTS assay to identify small molecule agonists of the thyrotropin-releasing hormone receptor (TRHR) signaling pathway (AID 1346891; calls by dose curve; also: series mostly up to about 58 µM). In outline: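 Agonist-mode intracellular calcium readout: kinetic fluorescence over 3 min at 1 s intervals after compound addition to TRHR-HEK293 cells (18 h seeded, 2 h dye-loaded at 37 C). Fifteen concentrations, triplicates.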

A short description of experiment [9]: Human pregnane X receptor (PXR) small molecule agonists, qHTS cell viability counter screen (AID 1346977). Also: nearly all actives have a fitted effect of over 50% in size. In outline:
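Same-well viability read: CellTiter-Fluor added after 23 hr compound exposure, fluorescence measured 1 hr later. Cells were PXR-Luc HepG2 seeded at 2,000/well in 5% charcoal-stripped FBS medium, rested 5 hr before dosing at 37 C.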

Experiment [10] is described as follows: Caspase-3/7 induction in HepG2 cells by small molecules, qHTS assay (AID 1346978). Also: nearly all actives have a fitted effect of over 15% in size. The method in brief: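 Caspase-3/7 induction was measured by Caspase-Glo 3/7 luminescence (30 min, room temperature) after a 17 hr compound exposure of wild-type HepG2 cells seeded at 2,000 per well and pre-incubated 5 hr.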
The nature of experiment [11]: Caspase-3/7 induction in CHO-K1 cells by small molecules, qHTS cell viability counter screen (AID 1346979). Also: nearly all actives have a fitted effect of over 35% in size. The method in brief:
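Cytotoxicity counter screen: CellTiter-Fluor added to compound-treated wild-type CHO-K1 cells at 16 h (37C, 5% CO2), fluorescence measured 1 h later; same wells as caspase-3/7 measurement.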

Experiment [12] can be described thus: Caspase-3/7 induction in CHO-K1 cells by small molecules, qHTS assay (AID 1346980). Also: nearly all actives have a fitted effect of over 15% in size. In outline: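 Luminescent Caspase-Glo 3/7 read (30min, room temperature) quantified apoptosis induction. Cells were wild-type CHO-K1, treated with compound for 17hr at 37 C and 5% CO2.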
Experiment [13] is described as follows: Caspase-3/7 induction in HepG2 cells by small molecules, qHTS cell viability counter screen (AID 1346981). Also: series mostly up to about 92 µM; nearly all actives have a fitted effect of over 30% in size. The method in brief: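 In this quantitative HTS counter screen, compounds delivered in DMSO were left on unmodified HepG2 cells for 16 hr at 37 C. Viability was then determined fluorometrically with CellTiter-Fluor, in parallel with caspase-3/7 induction in the same wells.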

Experiment [14] addresses Nuclear receptor subfamily 1 group I member 2 (Homo sapiens) (UniProt O75469). Briefly: Human pregnane X receptor (PXR) small molecule agonists, qHTS assay (AID 1346982). Also: nearly all actives have a fitted effect of over 35% in size. Also: potency is read from the fitted curve at half-maximal effect. In outline:
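Reporter HepG2 cells expressing PXR-Luc are cultured in charcoal-stripped FBS (5%), treated with compounds for 24 hr at 37 C, and assayed by ONE-Glo luminescence after 30 min at room temperature.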

In experiment [15] the target is Cytochrome P450 2D6 (Homo sapiens) (UniProt P10635). Briefly: Cytochrome P450 Family 2 Subfamily D Member 6 (CYP2D6) small molecule antagonists: luciferase reporter qHTS assay (AID 1671196). Also: series mostly up to about 120 µM; nearly all actives have a fitted effect of over 50% in size. In outline:
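Test chemicals meet CYP2D6 plus proluciferin substrate (10 min, RT); NADPH regenerating solution then drives turnover for 1 h. Detection reagent halts the reaction; luminescence measured after 20 min.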
On the technique in general: A reporter such as luciferase makes a cellular process visible.

In experiment [16] the target is Cytochrome P450 2C19 (Homo sapiens) (UniProt P33261). As to the kind of experiment: Cytochrome P450 Family 2 Subfamily C Member 19 (CYP2C19) small molecule antagonists: luciferase reporter qHTS assay (AID 1671197). Also: series mostly up to about 120 µM; nearly all actives have a fitted effect of over 65% in size. In outline: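 Enzyme-substrate mix with proluciferin substrate (P450-Glo CYP2C19 system) preincubated with compounds 10 min at room temperature; NADPH regeneration solution added, 37C for 1 h; detection reagent stops reaction, luminescence read after 20 min. Ketoconazole positive control.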
Sequence of Cytochrome P450 2C19 (Homo sapiens) (P33261 whole entry, looked up): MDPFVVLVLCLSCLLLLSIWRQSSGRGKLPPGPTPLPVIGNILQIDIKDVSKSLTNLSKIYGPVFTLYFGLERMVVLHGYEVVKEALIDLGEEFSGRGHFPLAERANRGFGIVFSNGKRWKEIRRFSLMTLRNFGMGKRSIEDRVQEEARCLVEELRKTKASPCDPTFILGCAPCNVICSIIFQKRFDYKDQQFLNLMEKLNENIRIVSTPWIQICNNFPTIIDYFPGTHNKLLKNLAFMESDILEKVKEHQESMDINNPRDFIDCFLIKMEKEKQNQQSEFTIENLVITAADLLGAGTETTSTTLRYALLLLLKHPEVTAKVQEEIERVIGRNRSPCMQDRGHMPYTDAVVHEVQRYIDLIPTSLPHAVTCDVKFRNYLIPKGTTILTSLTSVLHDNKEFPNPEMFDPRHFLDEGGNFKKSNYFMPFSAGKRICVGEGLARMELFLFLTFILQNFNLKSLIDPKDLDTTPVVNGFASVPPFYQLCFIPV

Experiment [17] deals with Progesterone receptor (Homo sapiens) (UniProt P06401). Briefly: qHTS assay to identify small molecule agonists of the progesterone receptor (PR) signaling pathway (AID 1346784; calls by dose curve; also: nearly all actives have a fitted effect of over 30% in size). The method in brief:
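Agonist qHTS: compounds pinned onto 3,000 PR-UAS-bla HEK 293T cells per well in charcoal-stripped serum medium, 16hr at 37C, then beta-lactamase activity measured by LiveBLAzer FRET fluorescence after 2 hours at room temperature.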

In experiment [18] the target is Nuclear receptor subfamily 1 group I member 2 (Rattus norvegicus) (UniProt Q9R1A7). As to the kind of experiment: Rat pregnane X receptor (rPXR) activation by small molecules, qHTS assay (AID 1346983). Also: nearly all actives have a fitted effect of over 20% in size. To be noted: rPXR luciferase reporter cells, One-Glo luminescence, 24 h; max activation: hits give high values. In outline:
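Luminescent readout (One-Glo luciferase, 30 min room temperature) followed 24 hr compound treatment at 37 C of rPXR cells plated 2,000 per well and preincubated 5hr; qHTS format with compounds delivered in DMSO.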

Experiment [19] has as its target Nuclear receptor subfamily 1 group I member 2 (Homo sapiens) (UniProt O75469). Briefly: CYP3A4 induction through human pregnane X receptor (PXR) by small molecules, qHTS assay (AID 1346984). Also: nearly all actives have a fitted effect of over 40% in size. In outline: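 Induction measured in HepG2-based DPX-2 cells co-expressing human PXR and a CYP3A4 promoter-driven luciferase. After a 24-hour compound exposure, cells received CYP3A4 luciferin substrate at 3uM final for 3 hours, and light output was then recorded.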

Experiment [20] has the same target. As to the kind of experiment: Human pregnane X receptor (PXR) activation by small molecules, qHTS assay (AID 1346985). Also: nearly all actives have a fitted effect of over 40% in size. In outline:
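DPX-2 cells (HepG2 co-transfected with a PXR response element and a CYP3A4-promoter luciferase construct) were seeded at 2,000 per well, rested 5 hr at 37C, then exposed to DMSO-dissolved compounds for 24 hr. Activation was read as luciferase luminescence.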
% is scaled to controls: 0 for no effect and ±100 for the full control effect.

Sequence of Cytochrome P450 2D6 (Homo sapiens) (P10635 whole entry, looked up): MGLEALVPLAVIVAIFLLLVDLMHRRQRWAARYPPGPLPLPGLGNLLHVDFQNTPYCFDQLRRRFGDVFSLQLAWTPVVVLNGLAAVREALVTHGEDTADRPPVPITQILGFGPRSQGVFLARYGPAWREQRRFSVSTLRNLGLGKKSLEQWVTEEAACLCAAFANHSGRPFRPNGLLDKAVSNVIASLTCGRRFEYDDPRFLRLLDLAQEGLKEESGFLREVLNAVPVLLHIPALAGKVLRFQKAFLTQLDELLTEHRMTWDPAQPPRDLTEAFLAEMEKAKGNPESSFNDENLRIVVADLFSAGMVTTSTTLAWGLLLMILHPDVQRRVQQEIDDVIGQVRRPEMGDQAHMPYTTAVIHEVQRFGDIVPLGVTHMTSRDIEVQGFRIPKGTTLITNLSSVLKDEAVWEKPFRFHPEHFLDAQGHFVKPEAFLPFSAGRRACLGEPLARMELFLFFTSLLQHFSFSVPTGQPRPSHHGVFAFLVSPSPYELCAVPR
Sequence of Thyrotropin-releasing hormone receptor (Homo sapiens) (P34981 whole entry, looked up): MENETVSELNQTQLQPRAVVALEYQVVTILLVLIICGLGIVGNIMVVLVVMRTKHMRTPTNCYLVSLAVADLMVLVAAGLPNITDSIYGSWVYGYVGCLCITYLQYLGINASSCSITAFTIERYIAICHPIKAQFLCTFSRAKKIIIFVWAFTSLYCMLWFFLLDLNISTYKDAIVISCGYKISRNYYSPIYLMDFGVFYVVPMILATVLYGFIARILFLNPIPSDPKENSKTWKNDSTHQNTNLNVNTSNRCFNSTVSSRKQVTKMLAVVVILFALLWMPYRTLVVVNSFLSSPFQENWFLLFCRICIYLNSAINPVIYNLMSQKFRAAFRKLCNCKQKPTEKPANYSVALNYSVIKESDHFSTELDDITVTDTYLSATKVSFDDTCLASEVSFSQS
Sequence of Nuclear receptor subfamily 1 group I member 2 (Homo sapiens) (O75469 whole entry, looked up): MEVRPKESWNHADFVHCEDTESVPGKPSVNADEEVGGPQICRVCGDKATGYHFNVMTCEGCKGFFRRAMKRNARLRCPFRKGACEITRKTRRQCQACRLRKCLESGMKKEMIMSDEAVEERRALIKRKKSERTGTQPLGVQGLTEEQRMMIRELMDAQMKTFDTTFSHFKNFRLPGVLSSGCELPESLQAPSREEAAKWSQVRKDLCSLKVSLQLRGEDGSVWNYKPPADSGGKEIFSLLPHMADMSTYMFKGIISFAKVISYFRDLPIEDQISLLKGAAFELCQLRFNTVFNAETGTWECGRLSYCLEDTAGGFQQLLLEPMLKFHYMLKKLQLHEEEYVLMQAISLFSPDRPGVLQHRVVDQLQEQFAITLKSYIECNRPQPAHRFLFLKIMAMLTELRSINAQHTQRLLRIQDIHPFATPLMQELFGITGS
Sequence of Nuclear receptor subfamily 1 group I member 2 (Rattus norvegicus) (Q9R1A7 whole entry, looked up): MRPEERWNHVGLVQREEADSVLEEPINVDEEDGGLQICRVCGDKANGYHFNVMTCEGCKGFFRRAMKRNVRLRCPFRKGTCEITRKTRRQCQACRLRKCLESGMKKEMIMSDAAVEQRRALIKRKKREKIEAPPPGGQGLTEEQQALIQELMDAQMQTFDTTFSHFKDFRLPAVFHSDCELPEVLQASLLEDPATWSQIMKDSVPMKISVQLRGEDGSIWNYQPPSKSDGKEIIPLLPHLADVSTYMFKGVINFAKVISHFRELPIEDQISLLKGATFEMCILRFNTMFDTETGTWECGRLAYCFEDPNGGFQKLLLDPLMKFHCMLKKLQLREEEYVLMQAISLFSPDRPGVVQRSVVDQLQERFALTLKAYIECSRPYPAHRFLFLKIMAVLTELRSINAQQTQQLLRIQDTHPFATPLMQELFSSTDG

Take `c1ccc(CCc2ccccc2)cc1`: the Potency entry in experiment [1], in experiment [2], in experiment [3], in experiment [8], in experiment [9] and in [11] was “inactive” each time. The Potency result in experiment [13], in [14], in experiment [15] and in experiment [16] was “inactive” each time. The call in [4], in experiment [5], in experiment [6], in [7], in experiment [10] and in [12] was inactive.

On to `CN(C)CCCN(C)CCCN(C)C`, for which the Potency result in experiment [17], in experiment [3], in experiment [9], in experiment [11], in experiment [13] and in experiment [14] was “inactive” in each case. In addition, the Potency result in experiment [15] and in experiment [16] was “inactive” each time. Moreover, the outcome in experiment [4], in experiment [5], in experiment [6], in [7], in experiment [10] and in [12] was inactive.

Turning to `CC(C)(C)c1ccc(-c2ccc(C(C)(C)C)cc2)cc1`, the Potency result in experiment [17], in experiment [2], in experiment [8], in experiment [9], in [11] and in experiment [13] was “inactive” each time. Also, the Potency result in experiment [14] and in [15] was “inactive” each time. The outcome in [4], in [5], in experiment [6], in experiment [7] and in experiment [10] was inactive.

In the case of `CCCCCCCCCCOc1cc2c(=O)c(C(=O)OCC)c[nH]c2cc1OCC`, the activity change, negative = inhibition was -0.779% [at 8.39 µM] in experiment [1] and -50% [at 10.5 µM] in experiment [15]. Further, the activity change, negative = cytotoxicity in experiment [2] is 1.18% [at 8.39 µM]; in experiment [3], -5.75% [at 8.39 µM]; in experiment [5] it was 0.83% [at 6.97 µM]; in [9], -1.67% [at 8.39 µM]; in experiment [11] it was 0.813% [at 8.39 µM]; in experiment [13] it was 2.55% [at 8.39 µM]. In addition, the viability change, negative = cytotoxic in [4] is 0.981% [at 6.97 µM]. Further, the activation was 0.379% [at 6.97 µM] in [6], 0.481% [at 5.23 µM] in experiment [8] and -4.21% [at 8.39 µM] in experiment [14]. Further, the activity, negative = inhibition in [7] was 0.403% [at 4.65 µM]. Also, in [10], the caspase activation was 0.159% [at 8.39 µM]. Also, the caspase-3/7 activation in [12] is 1.97% [at 8.39 µM]. In addition, the max activation in [18] is -1.23%. For the same compound, the Potency result in experiment [19] and in [20] was “inactive” in each case.

In the case of `CN1CC(=O)N/C1=N/C(=O)Nc1cccc(Cl)c1`, the Potency entry in experiment [1], in experiment [2], in experiment [3], in [9], in [11] and in experiment [13] was “inactive” each time. The Potency entry in experiment [19] and in [20] was “inactive” each time. In addition, the result in experiment [4], in experiment [5], in experiment [6], in experiment [7], in experiment [10] and in experiment [12] was inactive. Further, the Potency in experiment [14] was 13.3 µM (active).

`CCCCCCCCCCCCCCC(=O)O`: the Potency entry in experiment [2], in experiment [3], in experiment [8], in experiment [9], in experiment [11] and in [13] was “inactive” in each case. Further, the Potency result in experiment [14] is “inactive”. In addition, the compound was classed as inactive in experiment [5], in experiment [6], in experiment [7] and in experiment [10].

Turning to `CC1CCC(CO)CC1` (configuration not stated), the Potency result in experiment [2], in experiment [3], in experiment [9], in [11], in experiment [13] and in [14] was “inactive” in each case. For the same compound, in experiment [15], the Potency result was “inactive”. Further, the result in experiment [4], in experiment [5], in experiment [6], in [7], in experiment [10] and in experiment [12] was inactive.

`O=S(=O)(O)c1cccc(S(=O)(=O)O)c1`: the Potency entry in [2], in experiment [3], in experiment [9], in experiment [11], in [13] and in experiment [14] was “inactive” throughout. For the same compound, in [15], the Potency result is “inactive”. The compound was classed as inactive in [4], in [5], in [6], in experiment [10] and in experiment [12].
